From PubChem BioAssay AID1345083 (National Center for Advancing Translational Sciences (NCATS), 2018)
The whole screen tested about 94,000 compounds, of which about 6,200 (6.6%) were called active. Another 31% or so got no clear call; they are omitted. The call rests on the fitted dose curve; in most records, active means well fitted inhibition curve with a large enough effect; inconclusive means small, poorly fitted or top-dose-only effect; inactive means flat fitted curve, though single readings scatter. This excerpt belongs to a sample that is enriched for actives.

assay: Cytotoxic Profiling in HEK 293 Cell Line of Diverse Libraries Using Quantitative High-Throughput Screening; details: HEK 293 viability, ATP luminescence (CellTiter-Glo), 48-72 h; series mostly up to 115 µM; activity change, negative = cytotoxicity: at the top concentration; further: nearly all actives have a fitted effect of over 60% in size
Text: Cell-based phenotypic screening is a commonly used approach to discover biological pathways, novel drug targets, chemical probes and high-quality hit-to-lead molecules. Many hits identified from high-throughput screening campaign are ruled out through a series of follow-up potency, selectivity/specificity, and cytotoxicity assays. Prioritization of molecules with little or no cytotoxicity for a more in-depth downstream evaluation influence the future direction of projects, so cytotoxicity profiling of the screening libraries at early stage is essential for increasing the likelihood of candidate success. In this study, we analyzed results from a cell-based cytotoxicity screening campaign, comprising nearly 10,000 compounds in NCATS annotated libraries, and over 100,000 compounds in a diversity library, evaluated in four normal cell lines (HEK 293, NIH 3T3, CRL-7250 and HaCat) and a cancer cell line (KB 3-1, a HeLa subline) with overall screening outcomes, hit rates, pan-activity and selectivity. For the annotated library, we also examined the primary targets and mechanistic pathways regularly associated with cell death. To our knowledge, this is the first study to use high-throughput screening to profile large libraries for cytotoxicity assessment in both normal and cancer cell lines. In summary, the results generated here constitutes a valuable resource for the scientific community and provides insight on identifying cytotoxic compounds with particular mechanisms of action, and prioritizing compounds with suitable cytotoxicity profile for further evaluation.
HEK 293 cells were seeded into white 1536-well plates using a Multidrop Combi peristaltic dispenser (ThermoFisher, Waltham, MA) at a density of 250 cells/well in 5 uL of medium respectively. A pintool (Kalypsys) was used to transfer 23 nL of compound solution to the 1536-well assay plates. After 48 or 72 hr incubation at 37 degree Celsius, 5% CO2 and 95% humidity, 2.5 uL of CellTiter-Glo (Promega) was dispensed into each well using a dispenser (Aspect Automation, St. Paul, MN) with solenoid valves (Lee Valves, Westbrook CT). Plates were left at room temperature for 10 min before imaging the ATP-coupled luminescence using a ViewLux microplate imager (PerkinElmer, Waltham, MA).
On the % scale 0 is the no-effect control and ±100 the full control effect; potency means the concentration at half of the fitted maximal effect.

Structure (SMILES) | activity change, negative = cytotoxicity | outcome | Potency
CC(C)C(=O)N1CCC2(CC1)NCc1ccccc1-n1ccnc12 | -12.3% (inactive) | – | –
Cc1ccc2c(n1)N(C)[C@H](CO)CCN(C1CCCC1)C2 | -1.63% [at 230 µM] (inactive) | – | –
O=C(O)COCC(=O)N1C[C@@H]2C[C@H](C1)c1c(-c3ccc4ccccc4c3)ccc(=O)n1C2 | -2.71% [at 172 µM] (inactive) | – | –
CC(C)N1CCN(C(=O)Cc2cccn2-c2ccc(F)cc2)CC1 | -18.2% (inactive) | – | –
Cn1cnc(S(=O)(=O)N2[C@H]3CC[C@@H]2c2cnc(-c4ccc(F)cc4)nc2C3)c1 | -5.79% (inactive) | – | –
CCC(CC)c1cc([C@H]2CN3CC[C@H]2C[C@@H]3CNS(=O)(=O)Cc2ccccc2)nc(-c2ccncc2)n1 | – | – | 31.6 µM (active)
CCOc1ccc(C(=O)N2CCC3(CC2)c2nccn2-c2ccccc2CN3C)cc1 | -21.5% (inactive) | – | –
COc1cc2c(cc1OCc1ccncc1)NC(=O)C21CCN(c2ncc(F)cn2)CC1 | – | – | 50.1 µM (active)
C#C[C@H]1CN2CC[C@H]1C[C@@H]2COC(=O)Nc1cc(OC)cc(OC)c1 | – | – | 100 µM (active)
COc1cc2c(cc1Oc1ccccc1)NC(=O)C21CCN(c2ccnc(C)n2)CC1 | – | – | 63.1 µM (active)
COc1cc2c(cc1OCc1ccccc1)NC(=O)C21CCN(C(=O)C(C)C)CC1 | – | – | 89.1 µM (active)
Cc1ccccc1OCC(=O)N1CCN(Cc2ccc(=O)n(C)c2)CC1 | -19.9% (inactive) | – | –
CN(Cc1ccccc1)C[C@H]1CN2CC[C@H]1C[C@@H]2CNC(=O)Nc1cccc(C#N)c1 | – | – | 89.1 µM (active)
COc1cc2c(cc1-c1ccncc1)NC(=O)C21CCN(C(C)=O)CC1 | -19.9% [at 172 µM] (inactive) | – | –
O=C1NC2(Cc3ccccc31)CN(CC1CC1)C2 | – | inactive [at 230 µM] | –
O=C(c1ccc2c(c1)CCO2)N1C[C@@H](c2ccc(F)cc2)[C@@H]2[C@H]1C1CCN2CC1 | – | inactive | –
O=C(NC[C@H]1C[C@@H]2CCN1C[C@@H]2CN1CCC(Cc2ccccc2)CC1)c1ccco1 | -25.4% [at 172 µM] (inactive) | – | –
CN(CCc1ccccn1)C[C@H]1CN2CC[C@H]1C[C@@H]2CNC(=O)c1ccccc1 | -30% [at 172 µM] (inactive) | – | –
CC[C@H]1CN2CC[C@H]1C[C@@H]2CNCc1cccc(C#N)c1 | -0.0855% [at 230 µM] (inactive) | – | –
O=C(Cc1cccc(F)c1)N1[C@H]2CC[C@@H]1c1cnc(-c3ccccc3)nc1C2 | -17.9% (inactive) | – | –
COc1cccc([C@H]2CN(c3cc(C)nc(N)n3)[C@@H]3C4CCN(CC4)[C@H]23)c1 | -20.8% (inactive) | – | –

Structure (SMILES) | activity change, negative = cytotoxicity | outcome | Potency
O=C(NC1CCCCC1)N1C[C@@H]2C[C@H](C1)c1c(-c3ccccc3F)ccc(=O)n1C2 | -25.2% [at 172 µM] (inactive) | – | –
FC(F)(F)CN1C2CCC1CN(c1ccc(Cl)nn1)C2 | – | inactive | –
Cc1ccc([C@@H]2CN(C(=O)c3ccco3)[C@@H]3C4CCN(CC4)[C@@H]32)cc1 | -13.1% (inactive) | – | –
O=C(c1cocn1)N1C[C@H](c2cccc(F)c2F)[C@@H]2[C@H]1C1CCN2CC1 | – | inactive | –
COc1ccc(-c2cn(C[C@H]3C[C@@H]4CCN3C[C@@H]4C(=O)NCc3ccccc3)nn2)cc1 | -21% [at 172 µM] (inactive) | – | –
Cc1cccc(CC(=O)N2[C@H]3CC[C@@H]2c2cnc(C)nc2C3)c1 | – | inactive | –
Cc1ccc(S(=O)(=O)NC[C@H]2C[C@@H]3CCN2C[C@@H]3CN2CCSCC2)cc1 | 0.97% [at 172 µM] (inactive) | – | –
CC(C)N1CC2CCC(C1)N2C(=O)N1CCCC1 | 4.58% [at 172 µM] (inactive) | – | –
COc1cc2c(cc1OCc1ccncc1)NC(=O)C21CCN(c2ncccn2)CC1 | – | – | 100 µM (active)
CC1=NOC2(CCN(Cc3cncs3)C2)C1 (stereo unspecified) | – | inactive [at 172 µM] | –
COC(=O)c1ccc(NC(=O)N2[C@H]3CC[C@@H]2c2cnc(-c4ccc(F)cc4)nc2C3)cc1 | – | – | 44.7 µM (active)
O=C(c1ccncc1)N1C[C@@H]2C[C@H](C1)c1ccc(C3CCCCC3)c(=O)n1C2 | -2.59% [at 172 µM] (inactive) | – | –
Cc1ncc2c(n1)C[C@@H]1CC[C@H]2N1C(=O)c1ccccn1 | -3.35% (inactive) | – | –
Cc1noc(C)c1C(=O)N1C2CCC1CN(Cc1cccnc1)C2 | -29.8% (inactive) | – | –
COc1ccc([C@@H]2CN(C(=O)c3c(C)noc3C)[C@@H]3C4CCN(CC4)[C@@H]32)cc1 | -7.87% (inactive) | – | –
O=[S+]1([O-])NC2(CCN(CC3CCOCC3)C2)COc2ccncc21 (stereo unspecified) | – | inactive | –
CCCS(=O)(=O)NC[C@H]1C[C@@H]2CCN1C[C@@H]2c1cc(C2CCCC2)nn1C | -26.7% [at 172 µM] (inactive) | – | –
CCCS(=O)(=O)N1C[C@@H]2C[C@H](C1)c1ccc(-c3ccccc3C)c(=O)n1C2 | – | inactive [at 172 µM] | –
COc1cc2c(cc1OC1CCCC1)NC(=O)C21CCN(c2nccs2)CC1 | – | – | 89.1 µM (active)
Cc1ncc2c(n1)C[C@@H]1CC[C@H]2N1S(=O)(=O)c1ccc(F)cc1 | -9.05% (inactive) | – | –
FC(F)(F)CN1C2CCC1CN(c1ccc(C(F)(F)F)nc1)C2 | -14.1% (inactive) | – | –

Structure (SMILES) | activity change, negative = cytotoxicity | outcome | Potency
C=CCN(C)C[C@H]1CN2CC[C@H]1C[C@@H]2CNC(=O)Nc1cccc(SC)c1 | – | – | 63.1 µM (active)
O=[N+]([O-])c1ccc(N2CC3CCC(C2)N3CC(F)(F)F)nc1 | – | inactive | –
COc1cc2c(cc1Oc1cccc(N(C)C)c1)NC(=O)C21CCN(Cc2ccccn2)CC1 | – | – | 44.7 µM (active)
CNC(C)c1ccc(Cl)cc1 (stereo unspecified) | -18.1% [at 230 µM] (inactive) | – | –
CCCNC(=O)OC[C@H]1C[C@@H]2CCN1C[C@@H]2c1cc(-c2ccc(OC)c(OC)c2)nn1C | -12.2% (inactive) | – | –
O=[S+]1([O-])NCC2(CCN(Cc3cccnc3)C2)Oc2ncccc21 (stereo unspecified) | – | inactive | –
Cn1cc(CN2CCN3C(=O)N(c4ccccn4)C[C@H]3C2)cn1 | – | inactive [at 172 µM] | –
CCC(CC)c1cc([C@H]2CN3CC[C@H]2C[C@@H]3CNC(=O)NCc2ccccc2)nc(-c2ccncc2)n1 | – | – | 28.2 µM (active)
Cc1ccc(S(=O)(=O)NC[C@H]2C[C@@H]3CCN2C[C@@H]3CN2CCN(c3ncccn3)CC2)cc1 | -6.41% (inactive) | – | –
CC(=O)N1CC2(CCN(Cc3cccnc3)C2)Cc2ccccc21 (stereo unspecified) | -16.8% (inactive) | – | –
CC[C@H]1CN2CC[C@H]1C[C@@H]2CNC(=O)c1ccc(N(C)C)cc1 | 4.54% [at 172 µM] (inactive) | – | –
CCS(=O)(=O)N1[C@H]2CC[C@@H]1c1cnc(C)nc1C2 | – | inactive | –
O=C1NC2(Cc3ccccc31)CN(Cc1ccncc1)C2 | – | inactive [at 172 µM] | –
C=CCOc1c(Cl)cc(CNC(C)Cn2cccn2)cc1OC (stereo unspecified) | -12.6% (inactive) | – | –
C#C[C@H]1CN2CC[C@H]1C[C@@H]2CNC(=O)C1CC1 | -2.38% [at 230 µM] (inactive) | – | –
Cc1nc(C)c(C(=O)N2[C@H]3CC[C@@H]2c2cnc(-c4ccccc4)nc2C3)s1 | – | – | 39.8 µM (active)
O=C(Cc1ccccc1)N1[C@H]2CC[C@@H]1c1cnc(-c3ccc(F)cc3)nc1C2 | – | – | 28.2 µM (active)
O=C1CC2CCN(Cc3cccnc3)CC2CCN1 (stereo unspecified) | – | inactive [at 172 µM] | –
CCCCc1cn(C[C@H]2CC3CCN2C[C@@H]3C(=O)NCc2ccccc2)nn1 (stereo partly specified) | -1.65% [at 172 µM] (inactive) | – | –
